Experimental data: PubChem BioAssay AID493210 (National Center for Advancing Translational Sciences (NCATS), 2011)
The list shows a part of the results. Activity calls are given as the source filed them. Calls follow the shape of the full dose curve.

Molecular target: Aldehyde dehydrogenase 1A1 (Homo sapiens) (UniProt P00352)
Assay: Inhibitors of Aldehyde Dehydrogenase 1 (ALDH1A1): Followup Confirmation and Counterscreen
Conditions: purified ALDH1A1, NADH fluorescence, propionaldehyde/NAD+
Text: Aldehyde dehydrogenase 1 (ALDH1A1) catalyzes the NAD+ dependent oxidation of a variety of endogenous and exogenous aldehydes to the corresponding carboxylic acids. The enzyme is the critical step in the metabolic activation of retinoic acid, which plays essential roles as nuclear receptor ligand. […] See [1] through for more information on ALDH1A1. Inhibition of ALDH1A1 activity was screened by utilizing propionaldehyde as an electron donor and NAD+ as an electron acceptor/cofactor. An increase in the fluorescence intensity due to conversion of NAD+ to NADH was used to measure the enzyme activity. See [5] for screening methodology used. References: [1] Manzer R, Qamar L, Estey T, Pappa A, Petersen DR, Vasiliou V. Molecular cloning and baculovirus expression of the rabbit corneal aldehyde dehydrogenase (ALDH1A1) cDNA. DNA Cell Biol. 2003 May;22(5):329-38. Collard F, Vertommen D, Fortpied J, Duester G, Van Schaftingen E. Identification of 3-deoxyglucosone dehydrogenase as aldehyde dehydrogenase 1A1 (retinaldehyde dehydrogenase 1). Biochimie. 2007 Mar;89(3):369-73. Ziouzenkova O, Orasanu G, Sharlach M, Akiyama TE, Berger JP, Viereck J, Hamilton JA, Tang G, Dolnikowski GG, Vogel S, Duester G, Plutzky J. Retinaldehyde represses adipogenesis and diet-induced obesity. Nat Med. 2007 Jun;13(6):695-702. Molotkov A, Duester G. Genetic evidence that retinaldehyde dehydrogenase Raldh1 (Aldh1a1) functions downstream of alcohol dehydrogenase Adh1 in metabolism of retinol to retinoic acid. J Biol Chem. 2003 Sep 19;278(38):36085-90. […] Quantitative high-throughput screening: a titration-based approach that efficiently identifies biological activities in large chemical libraries. […]
Buffer: 100 mM Hepes pH 7.5, 0.01% Tween 20. […] The plates were immediately transferred to and read twice on ViewLux High-throughput CCD imager (Perkin-Elmer) 20 minutes apart using 360 nm excitation and 450 nm emission fluorescence protocol. The fluorescence intensity difference between the second and the first time points was used to compute reaction progress.

Sequence of Aldehyde dehydrogenase 1A1 (Homo sapiens) (P00352 whole entry, looked up): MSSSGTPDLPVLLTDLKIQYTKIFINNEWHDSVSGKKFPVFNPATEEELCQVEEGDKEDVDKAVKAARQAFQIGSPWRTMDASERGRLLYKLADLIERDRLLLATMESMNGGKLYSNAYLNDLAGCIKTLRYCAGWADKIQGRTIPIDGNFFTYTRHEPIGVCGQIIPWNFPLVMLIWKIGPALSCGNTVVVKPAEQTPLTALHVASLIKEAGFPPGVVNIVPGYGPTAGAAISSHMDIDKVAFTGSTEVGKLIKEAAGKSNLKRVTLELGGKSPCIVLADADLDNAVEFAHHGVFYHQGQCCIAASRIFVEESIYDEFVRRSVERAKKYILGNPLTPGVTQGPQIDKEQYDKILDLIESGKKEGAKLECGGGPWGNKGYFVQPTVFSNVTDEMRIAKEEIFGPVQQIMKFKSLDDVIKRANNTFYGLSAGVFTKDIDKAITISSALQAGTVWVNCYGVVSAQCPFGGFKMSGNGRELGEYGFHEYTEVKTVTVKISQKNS

Q: Which Potency does the source give for `CC1CCCN(C(=O)c2ccc3c(c2)C(=O)N(CCC2=CCCCC2)C3=O)C1` (stereo not drawn) here?
A: 1260 nM (active)

Q: With `Cc1cccc2c1N(CC(=O)OC(C)C)C(=O)C2=O` as the compound, how does the Potency read?
A: 22.4 nM (active)

Q: For `O=C(CN(Cc1ccccc1)C(=O)c1ccc2c(c1)OCCO2)NCc1ccc2c(c1)OCO2`, which Potency is on record?
A: 398 nM (active)
